Assay outcomes deposited in PubChem BioAssay by Bradner/Qi Labs at DFCI.
CBX7 AlphaScr – CBX7 inhibition, primary AlphaScreen. hit rate 1.1% among 66,000. O95931. AID 1224903. normalised signal (fraction of DMSO) (concentration not given with the values). AlphaScreen His6-CBX7 / biotin-H3K27me3 peptide binding; hits give low values; in the data active = normalised signal below about 0.5
Target sequence (O95931 whole entry, looked up): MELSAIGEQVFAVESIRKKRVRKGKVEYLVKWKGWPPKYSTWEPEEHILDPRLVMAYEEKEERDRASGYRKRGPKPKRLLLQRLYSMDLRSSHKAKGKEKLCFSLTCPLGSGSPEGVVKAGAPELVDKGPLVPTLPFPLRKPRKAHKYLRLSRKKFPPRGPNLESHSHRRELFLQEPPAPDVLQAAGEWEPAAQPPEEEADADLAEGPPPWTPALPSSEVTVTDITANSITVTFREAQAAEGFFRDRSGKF
Hits are given with their value; . = inactive; ! = a repeat was not active. Many of the other results were omitted from the sample, so hits are more common in it than they were.

SMILES	CBX7 AlphaScr
Cc1ccc(-c2csc(Nc3ccc(Cl)cc3)n2)cc1C	0.31!
COCCN(CCOC)S(=O)(=O)c1ccc(C(=O)Nc2nnc(COC)o2)cc1	.
O=C(Nc1cccc(-c2nc3cc(Cl)cc(Cl)c3o2)c1)c1cccnc1	.
Cc1ccn2c(Nc3ccc(C(C)C)cc3)c(-c3ccccn3)nc2c1	0.00753
COCCn1c(SCC(=O)Nc2ccc(Cl)cc2)nnc1-c1c[nH]c2ccccc12	.
CN(Cc1ccccc1)c1oc(COc2ccccc2F)nc1C#N	0.42
CCn1cc(C(=O)Nc2ccc(C(=O)OC)cc2)c(=O)c2ccc(C)nc21	.
COc1ccccc1CNC(=O)C1CCN(c2nc3ccc(C)cc3s2)CC1	.
CCOc1ccc(CNC(=O)Cn2nc(Cc3cccnc3)c3ccccc3c2=O)cc1	.
COc1ccc(C2C(C(=O)Nc3cc(C)ccn3)=C(C)NC3=C2C(=O)CCC3)cc1 (configuration not stated)	.
CCOc1ccc(-c2nc(CS(=O)(=O)CC(=O)NCc3ccc(C)cc3)c(C)o2)cc1	.
COc1ccc(-c2nc(-c3ccccc3)c(-c3ccc(Sc4ccccc4)cc3)[nH]2)cc1	.
COc1ccc(OC)c(NS(=O)(=O)c2ccc(OC)c3ncccc23)c1	.
CCCn1cnc2cc(NCc3ccccc3OC)ccc21	.
O=C(CC1Sc2ccccc2NC1=O)Nc1ccc(OC(F)F)cc1 (configuration not stated)	.
CC1CCC(NC(=O)Cn2nc(-c3ccccc3)c3cc(Cl)ccc32)CC1 (configuration not stated)	.
CCN(CC)S(=O)(=O)c1ccc2c(c1)N(CC(=O)NCc1ccc3c(c1)OCO3)C(=O)CS2	.
COCCNC(=O)c1ccc2c(c1)ncn2C1CCCC1	.
CC(C)N(Cc1ccccc1)S(=O)(=O)c1ccc(C(=O)Nc2nnc(-c3cccs3)o2)cc1	.
Cc1ccc(OCCn2c(NC(=O)c3ccc(Cl)cc3)nc3ccccc32)cc1	.
O=C(Nc1cccc(-c2nc3ncccc3o2)c1)c1cccc(OCc2ccccc2)c1	.
COc1ccc(-c2nc(-c3ccccc3)c(-c3ccccc3)[nH]2)c(OC)c1	0.37
Cc1cc(C)cc(N(CC(=O)O)S(=O)(=O)c2ccc3[nH]c(=O)c(=O)[nH]c3c2)c1	.
COc1ccccc1NC(=O)NCCN1CCN(c2cc(Cl)ccc2C)CC1	.
CCN1CCN(C(=O)C2CCN(C(=O)c3cc4sccc4n3Cc3ccc(Cl)cc3)CC2)CC1	.
SMILES	CBX7 AlphaScr
CC(C)c1ccc(NC(=O)C(c2ccccc2)N2CCc3ccccc32)cc1 (configuration not stated)	0.495
CCn1cc(C(=O)O)c(=O)c2cc(S(=O)(=O)N3CCC(C)CC3)ccc21	.
Cc1oc(-c2ccc(Cl)cc2)nc1CN1CCC(C(=O)NC(C)CCc2ccccc2)CC1 (configuration not stated)	.
Cc1c(C(=O)NCc2ccccn2)oc2ccc(S(=O)(=O)N3CCC4(CC3)OCCO4)cc12	0.434
CCOC(CNC(=O)CN1C(=O)CC(C)(C)Sc2ccccc21)OCC	.
CCN(CC)CCN1C(=O)Cn2c3c(c4cccc1c42)CCC3	.
COc1ccccc1CNC(=O)c1cc(=O)[nH]c2ccc(S(=O)(=O)N3CCCCC3)cc12	.
Cc1cc(=O)n2ccc(CN3CCCCC3)c(O)c2n1	0.00422
CCn1c(C(=O)NCCCN2CCOCC2)cc2sc(Cl)cc21	.
CC(C)(C)n1cnc2cc(NCc3ccc(Br)cc3)ccc21	.
Cc1ccc(CNC(=O)CN2C(=O)COc3ccc(Cl)cc32)cc1	.
CCCCN(C)CCNC(=O)Cn1nc(-c2ccc(Cl)cc2)ccc1=O	.
CCN(CC)c1nc(C)nc2sc(C(=O)Nc3cccc(OC)c3)c(C)c12	.
COc1ccc(-c2cc3nc(C)c(CCC(=O)Nc4ccc(OC)c(OC)c4)c(C)n3n2)c(OC)c1	.
CCCOc1ccc(N2C(=O)CC(Nc3ccc(CCO)cc3)C2=O)cc1 (configuration not stated)	.
O=C(Nc1ccc(Cc2ccncc2)cc1)C12CC3CC(CC(C3)C1)C2	.
COc1ccc(S(=O)(=O)NCc2ccc(C(=O)N3CCc4ccccc43)cc2)cc1	.
CCc1ccc(NC(=O)N(CCC(C)C)C2CCN(C(C)C)CC2)cc1	.
COc1ccc(-c2cc(CCCC(=O)Nc3cc(C)cc(C)c3)no2)cc1	.
Cc1cc(N2CCOCC2)nc2ccc(NC(=O)Cc3ccccc3Br)cc12	.
Cc1ccc(S(=O)(=O)Nc2ccccc2CNc2ccccn2)cc1	.
CN(Cc1ccccc1)c1oc(COc2ccc(Cl)cc2)nc1C#N	0.48
CCCc1nc2nc(C)cc(Nc3ccc(F)cc3F)n2n1	.
COc1ccc(-c2noc(N(C)CC(=O)Nc3ccccn3)n2)cc1	.
COc1ccc(NC(=O)CC2Sc3ccccc3NC2=O)cc1OC (configuration not stated)	.
SMILES	CBX7 AlphaScr
COc1ccc(-n2cnc3cc(NCc4ccc(OC)c(OC)c4)ccc32)cc1	.
O=c1c(Oc2ccccc2Br)coc2cc(OCc3ccccc3)ccc12	.
CCOc1ccc(Nc2cc(C(=O)NCCOC)c3ccccc3n2)cc1	.
COc1cccc2c(S(=O)(=O)Nc3ccc(C(=O)O)cc3)ccnc12	0.12
CCOC(=O)c1nnn(-c2nonc2N)c1CSc1cccc2cccnc12	.
COc1ccc(-c2nc(-c3ccccc3)c(-c3ccc(Oc4ccccc4)cc3)[nH]2)cc1	0.47
O=C(CN1C(=O)COc2ccccc21)NCc1ccc(F)cc1	.
Cc1cccc(NC(=O)CN2N=C(c3ccccc3)CCC2=O)c1C	.
Brc1ccc(-c2nc(-c3ccccc3)c(-c3ccc(Oc4ccccc4)cc3)[nH]2)cc1	.
Cc1ccc(-c2nc3ncccc3o2)cc1NC(=O)COc1ccc(Cl)cc1	.
CCOC(=O)c1ccc2c(c1)c1c(n2CCN(Cc2ccccc2)Cc2ccccc2)C(=O)CCCC1	.
COc1ccccc1-n1cnc2cc(Nc3nnc(C)c4ccccc34)ccc21	.
O=C1C2=C(Nc3ccccc3SC2c2ccc3c(c2)OCO3)c2ccccc21 (configuration not stated)	0.35
CN(CC(=O)Nc1c2c(nc3c1CCC3)CCCC2)Cc1ccccc1	0.24
O=C(CSc1nc(-c2ccc(F)cc2)[nH]c1-c1ccccc1)Nc1ccc2c(c1)OCCO2	.
CCOC(=O)c1cnc2c(OC)cccc2c1N1CCC(Cc2ccccc2)CC1	0.42
O=S(=O)(c1ccc(Cl)cc1)c1nc(-c2ccccc2F)oc1N1CCCCCC1	.
